In one test the target is Albumin (Bos taurus) (UniProt P02769). The test is described as follows: compounds binding labelled BSA control protein – biochemical, small-molecule microarray, Alexa647 label, 635/667 nm fluorescence, artefact control for SMM control protein annotation, profiling panel (AID 1118).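 Note: score merges 667 nm emission intensity and signal-to-noise per printed compound spot.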 To be noted: BSA-A647 binding, fluorescence 635 nm, higher = more signal.
Test [1] in a line: probe aXIP binding to arrayed compounds – biochemical, NeuroSMM set, 635/667 nm fluorescence, primary screen (AID 1119).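 Note: probe is the protein aXip251-270 applied at 1 µg/mL to compound-printed slides; binding of probe to printed compounds measured as 667 nm fluorescence plus signal to noise.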 The following applies: small-molecule microarray, higher = more signal, called active from +8 up or from −8 down.
Test [2] is described as follows: probe aNOTCH3 binding on compound microarray – biochemical, small-molecule microarray, 635/667 nm fluorescence, primary screen (AID 1120).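 Note: probe is a biotin-tagged antibody raised against NOTCH3 rather than NOTCH3 protein; score merges spot fluorescence near 667 nm with spot signal to noise.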 To be noted: higher = more signal.
The nature of test [3]: probe aNOTCH2 binding on compound microarray – biochemical, small-molecule microarray, 635/667 nm fluorescence, primary screen (AID 1121).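 Note: score merges feature fluorescence read at 667 nm with its signal to noise.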 To be noted: higher = more signal.
Test [4] addresses Carbonic anhydrase 2 (Homo sapiens) (UniProt P00918). The test is described as follows: compounds binding carbonic anhydrase 2 – biochemical, small-molecule microarray, Alexa647-labelled CAII, profiling panel (AID 1122). The following applies: CAII-A647 binding fluorescence, higher = more signal.
The nature of test [5]: COS7 lysate on small-molecule microarray, probe aHis, 635 nm (AID 1123).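 Note: z-score combines 667nm fluorescence intensity with signal-to-noise per printed compound spot.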 The following applies: COS7 cell lysate, fluorescence, higher = more signal.
A short description of test [6]: probe aLAP1 signal on lysate-treated microarray – cell lysate, small-molecule microarray, COS7 lysate, primary screen (AID 1124).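 Note: lysate comes from COS7 cells expressing LAP1 and is applied at 0.3 µg/mL; score merges spot fluorescence near 667 nm with signal-to-noise over triplicate slides.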 To be noted: probe aLAP1, fluorescence, higher = more signal.
For the next test, the system named is Sam68 (KHDRBS1). The test is described as follows: compounds binding KHDRBS1 protein – biochemical, small-molecule microarray, 635 nm fluorescence, primary screen (AID 1125).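 Note: score merges 667 nm channel intensity with signal to noise over triplicate slides.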 To be noted: higher = more signal.
For test [7], the system named is Chordin-like protein 2 (CHRDL2). The test can be described thus: compounds binding chordin-like 2 – biochemical, small-molecule microarray, 635 nm fluorescence, primary screen (AID 1126).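 Note: printed compound slides probed with Chrdl2 protein at 4 µg/mL for 1 h at 4 C; score merges 667 nm emission intensity with signal to noise over three replicate slides.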 To be noted: fluorescence 635 nm, higher = more signal.
In test [8] the target is Concanavalin-A (Canavalia ensiformis) (UniProt P02866). The test is described as follows: compounds binding concanavalin A lectin – biochemical, small-molecule microarray, Alexa647 label, 635 nm, artefact control for SMM control protein annotation, primary screen (AID 1127).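 Note: z combines 667 nm emission intensity with signal-to-noise across three replicate slides.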 The following applies: ConA-A647 binding fluorescence, higher = more signal.
Concanavalin-A (Canavalia ensiformis), sequence (P02866 whole entry, looked up): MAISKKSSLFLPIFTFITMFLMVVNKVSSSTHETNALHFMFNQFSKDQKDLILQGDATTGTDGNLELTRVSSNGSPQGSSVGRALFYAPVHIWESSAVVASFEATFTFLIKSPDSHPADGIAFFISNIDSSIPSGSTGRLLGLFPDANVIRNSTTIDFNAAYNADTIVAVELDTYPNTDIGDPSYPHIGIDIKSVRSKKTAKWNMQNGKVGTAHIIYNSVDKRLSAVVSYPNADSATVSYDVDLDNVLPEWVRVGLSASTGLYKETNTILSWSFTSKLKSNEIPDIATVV
Test [9] in a line: compounds binding Alexa647 anti-His antibody – biochemical, small-molecule microarray, 635 nm fluorescence, artefact control for SMM control protein annotation, primary screen (AID 1128).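 Note: score merges feature fluorescence with signal-to-noise for each printed compound spot.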 To be noted: higher = more signal.
The subject of test [10] is Human papillomavirus type 1a E7 protein (residues 1-88). The test can be described thus: HPV1a E7 small-molecule binders, primary screen, biochemical, small-molecule microarray, residues 1-88, 635 nm (AID 1129). To be noted: small-molecule microarray binding, fluorescence 635 nm; higher = more signal.
Test [11] addresses Focal adhesion kinase 1 (Homo sapiens) (UniProt Q05397). The test is described as follows: PTK2 protein binding on printed compound slides – biochemical, small-molecule microarray, 635/667 nm fluorescence, BSA, DTT, primary screen (AID 1130).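 Note: composite of spot emission at 667 nm and signal to noise over triplicate slides.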 The following applies: 635 nm fluorescence, higher = more signal.
Test [12] deals with Fibrinogen (Alexa647-labelled). The test can be described thus: Alexa647-fibrinogen binding to printed small molecules – biochemical, small-molecule microarray, 635/667 nm fluorescence, artefact control for SMM control-protein annotation, profiling panel (AID 1131).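 Note: z-score merges 667 nm fluorescence with per-spot signal-to-noise over triplicate slides.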 To be noted: fibrinogen-A647 binding fluorescence, higher = more signal.
Test [13] deals with Follistatin (Homo sapiens) (UniProt P19883). The test is described as follows: FST protein binding to printed compounds – biochemical, small-molecule microarray, 635/667 nm fluorescence, primary screen (AID 1132). To be noted: 635 nm fluorescence, higher = more signal.
Follistatin (Homo sapiens), sequence (P19883 whole entry, looked up): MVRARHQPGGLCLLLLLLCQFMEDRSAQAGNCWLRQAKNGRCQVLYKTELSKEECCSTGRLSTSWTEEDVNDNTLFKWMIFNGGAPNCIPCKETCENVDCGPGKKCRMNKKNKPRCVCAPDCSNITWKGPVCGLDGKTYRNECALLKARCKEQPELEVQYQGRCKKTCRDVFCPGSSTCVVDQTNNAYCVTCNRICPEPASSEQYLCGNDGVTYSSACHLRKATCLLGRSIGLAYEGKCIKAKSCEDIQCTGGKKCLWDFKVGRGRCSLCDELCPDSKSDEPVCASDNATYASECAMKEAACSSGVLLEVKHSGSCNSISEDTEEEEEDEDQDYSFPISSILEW
In test [14] the target is Fibroblast growth factor 2 (Homo sapiens) (UniProt P09038). The test can be described thus: basic fibroblast growth factor binding to printed compounds – biochemical, small-molecule microarray, 635/667 nm fluorescence, primary screen (AID 1133). To be noted: FGF2, fluorescence 635/667, higher = more signal.
Fibroblast growth factor 2 (Homo sapiens), sequence (P09038 whole entry, looked up): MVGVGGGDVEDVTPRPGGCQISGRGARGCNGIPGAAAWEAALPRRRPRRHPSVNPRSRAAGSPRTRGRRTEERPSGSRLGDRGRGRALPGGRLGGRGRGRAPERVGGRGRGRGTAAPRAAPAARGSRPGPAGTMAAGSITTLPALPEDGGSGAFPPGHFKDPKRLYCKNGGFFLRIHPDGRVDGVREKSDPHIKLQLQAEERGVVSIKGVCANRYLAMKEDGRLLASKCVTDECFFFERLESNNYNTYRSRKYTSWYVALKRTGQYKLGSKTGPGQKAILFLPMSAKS
The nature of test [15]: JC-1 mitochondrial potential readout, lung cancer cells – cell-based, A549, JC-1 fluorescence, basal, 24 h, 100 nL, profiling panel (AID 1138).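 Note: A549 lung adenocarcinoma cells under basal conditions with no added stimulus; test concentration not given here.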 The following applies: higher = more signal.
A further test has as its system Lefty1. The test is described as follows: Lefty1 protein binding to printed compounds – biochemical, small-molecule microarray, 635/667 nm fluorescence, primary screen (AID 1139). To be noted: fluorescence 635/667, higher = more signal.
Test [16] relates to wheat germ agglutinin (Triticum aestivum), Alexa647-labelled. The test can be described thus: Alexa647-WGA lectin binding to printed small molecules – biochemical, small-molecule microarray, 635/667 nm fluorescence, artefact control for SMM control-protein annotation, profiling panel (AID 1140).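 Note: score merges 667 nm feature emission with signal to noise over triplicate slides.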 The following applies: WGA-A647 binding, 635 nm fluorescence, higher = more signal.

The target of test [17] is Luciferin 4-monooxygenase (Photinus pyralis) (UniProt P08659). The test is described as follows: inhibition of purified Photinus pyralis luciferase – biochemical, luminescence, purified enzyme, 2006 set, primary screen (AID 1141).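 Note: cell-free assay with purified firefly luciferase at 100 ng per well in PBS; test concentration not given here.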 To be noted: purified firefly luciferase, SteadyGlo luminescence, 30 min; higher = more signal, called active from +8 up or from −8 down.
Luciferin 4-monooxygenase (Photinus pyralis), sequence (P08659 whole entry, looked up): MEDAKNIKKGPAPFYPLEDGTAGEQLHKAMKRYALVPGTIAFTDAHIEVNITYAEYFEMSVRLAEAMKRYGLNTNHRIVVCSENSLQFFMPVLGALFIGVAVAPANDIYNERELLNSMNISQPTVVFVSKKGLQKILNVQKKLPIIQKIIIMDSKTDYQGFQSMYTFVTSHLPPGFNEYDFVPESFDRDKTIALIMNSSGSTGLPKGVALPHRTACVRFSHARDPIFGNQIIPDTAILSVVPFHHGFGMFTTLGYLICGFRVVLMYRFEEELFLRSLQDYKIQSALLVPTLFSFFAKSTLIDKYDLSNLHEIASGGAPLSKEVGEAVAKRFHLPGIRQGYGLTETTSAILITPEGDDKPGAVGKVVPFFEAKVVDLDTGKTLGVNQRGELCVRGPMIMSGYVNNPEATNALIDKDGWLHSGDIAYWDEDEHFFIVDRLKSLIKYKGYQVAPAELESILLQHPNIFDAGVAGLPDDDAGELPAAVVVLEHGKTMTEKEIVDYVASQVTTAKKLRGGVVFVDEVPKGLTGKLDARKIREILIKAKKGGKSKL

Activity calls are given as the source filed them.

Focal adhesion kinase 1 (Homo sapiens), sequence (Q05397 whole entry, looked up): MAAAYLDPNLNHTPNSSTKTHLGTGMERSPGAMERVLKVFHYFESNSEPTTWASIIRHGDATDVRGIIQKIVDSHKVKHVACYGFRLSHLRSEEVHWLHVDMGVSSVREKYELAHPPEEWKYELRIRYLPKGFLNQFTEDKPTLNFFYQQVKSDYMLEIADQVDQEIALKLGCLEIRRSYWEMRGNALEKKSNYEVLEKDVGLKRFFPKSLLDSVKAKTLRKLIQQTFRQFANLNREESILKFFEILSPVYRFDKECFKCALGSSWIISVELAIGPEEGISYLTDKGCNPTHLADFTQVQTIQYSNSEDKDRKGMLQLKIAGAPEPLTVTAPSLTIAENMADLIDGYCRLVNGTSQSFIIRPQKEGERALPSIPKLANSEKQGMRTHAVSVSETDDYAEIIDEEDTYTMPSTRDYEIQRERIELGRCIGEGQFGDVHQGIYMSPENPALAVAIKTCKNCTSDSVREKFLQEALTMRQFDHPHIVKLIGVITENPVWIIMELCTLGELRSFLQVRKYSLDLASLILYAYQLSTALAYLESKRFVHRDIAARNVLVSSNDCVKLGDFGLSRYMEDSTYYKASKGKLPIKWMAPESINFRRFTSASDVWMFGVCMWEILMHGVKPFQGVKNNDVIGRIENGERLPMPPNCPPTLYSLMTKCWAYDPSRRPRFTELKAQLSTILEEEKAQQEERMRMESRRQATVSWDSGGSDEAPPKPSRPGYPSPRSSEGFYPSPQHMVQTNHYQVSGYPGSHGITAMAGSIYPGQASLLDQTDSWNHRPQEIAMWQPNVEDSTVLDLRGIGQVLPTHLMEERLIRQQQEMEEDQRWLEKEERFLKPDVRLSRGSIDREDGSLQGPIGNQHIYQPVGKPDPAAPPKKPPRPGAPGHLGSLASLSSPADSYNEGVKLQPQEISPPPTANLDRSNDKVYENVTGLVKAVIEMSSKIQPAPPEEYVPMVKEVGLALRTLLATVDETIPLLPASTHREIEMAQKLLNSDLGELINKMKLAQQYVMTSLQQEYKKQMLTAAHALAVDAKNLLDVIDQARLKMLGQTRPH
Albumin (Bos taurus), sequence (P02769 whole entry, looked up): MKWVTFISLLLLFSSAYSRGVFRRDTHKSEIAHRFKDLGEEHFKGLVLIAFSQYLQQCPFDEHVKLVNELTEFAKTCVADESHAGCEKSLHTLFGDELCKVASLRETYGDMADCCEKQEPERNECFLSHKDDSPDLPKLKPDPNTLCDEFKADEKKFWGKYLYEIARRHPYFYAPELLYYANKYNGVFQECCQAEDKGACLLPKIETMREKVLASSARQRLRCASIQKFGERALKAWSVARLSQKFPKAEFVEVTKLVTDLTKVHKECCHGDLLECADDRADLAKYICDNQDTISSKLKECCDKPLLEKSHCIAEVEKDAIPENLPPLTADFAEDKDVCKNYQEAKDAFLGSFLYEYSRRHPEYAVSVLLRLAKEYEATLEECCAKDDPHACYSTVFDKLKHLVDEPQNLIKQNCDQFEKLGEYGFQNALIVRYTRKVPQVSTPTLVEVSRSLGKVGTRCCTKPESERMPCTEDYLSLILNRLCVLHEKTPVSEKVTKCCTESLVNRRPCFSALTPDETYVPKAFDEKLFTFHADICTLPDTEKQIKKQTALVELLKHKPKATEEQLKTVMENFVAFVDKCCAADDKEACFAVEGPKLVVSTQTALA

Turning to `CCOC(=O)[C@H](CC(C)C)NC(=O)CCC1CC(OC(=O)NCc2ccc3c(c2)OCO3)CC2(CCCC(COC(=O)NCCOc3ccccc3)O2)O1` (stereo not given in full), the composite z-score in the test with Albumin (Bos taurus) is 0.232; in test [2], 0.0469; in test [3], -0.178; in test [4], 0.166; in test [5], 1.22; in test [6] it was -0.248. The composite z-score was determined as 1.33 in the test on Sam68 (KHDRBS1); 0.99 in test [7]; 1.14 in [8]; 0.424 in [9]; 1.17 in [10]; 0.0776 in test [11]. The composite z-score was found to be 1.01 in test [12]; 0.829 in test [13]; 0.846 in test [14]; 1.61 in the test with Lefty1; 0.598 in [16]. Besides, in [1], the composite Z-score was -0.198 (inactive). In addition, the z-score is 0.574 in [15] and 0.547 (inactive) in test [17].

For `CO[C@H]1C[C@@H]2C[C@H](O)CC(CC(=O)O[C@@H](C=CCC(C)C)C[C@@H]3CC[C@H](C)[C@@H](C1)O3)O2`, the composite z-score was 0.603 with Albumin (Bos taurus); 0.0824 in test [2]; -0.193 in test [3]; 0.276 in test [4]; 1.12 in [5]; -0.0223 in test [6]. The composite z-score worked out at 1.3 in the test with Sam68 (KHDRBS1); 0.629 in [7]; 0.389 in [8]; 0.583 in [9]; 0.959 in test [10]; 0.122 in test [11]. Further, the composite z-score in test [12] worked out at 0.707; in test [13], 0.719; in test [14], 0.361; in the test with Lefty1, 0.749; in test [16] it was 0.0954. Also, the composite Z-score in test [1] was -0.349 (inactive). Also, the z-score is -0.589 in [15] and -0.0042 (inactive) in [17].

For the compound `CCOC(=O)[C@H](CC(C)C)NC(=O)CCC1CC(OC(=O)NCc2ccc3c(c2)OCO3)CC2(CCCC(COC(=O)NCCC(C)C)O2)O1` (stereo not given in full), the composite z-score in the test with Albumin (Bos taurus) was 0.42; in [2], -0.0555; in test [3], -0.112; in test [4], 0.515; in [5], 0.298; in test [6], 0.0199. Moreover, the composite z-score is -0.557 in the test with Sam68 (KHDRBS1); -0.085 in test [7]; -0.746 in test [8]; 0.348 in test [9]; -0.438 in test [10]; 0.0454 in test [11]. The composite z-score in [12] was -0.27; in test [13] it was -0.14; in test [14], 0.279; in the test on Lefty1, 0.172; in [16], 0.182. For the same compound, in [1], the composite Z-score was 0.231 (inactive). Also, the z-score is 0.471 in [15] and 0.537 (inactive) in [17].

With `COC(=O)[C@H](C)NC(=O)CCC1CC(OC(=O)NCCc2ccc(F)cc2)CC2(CCCC(COC(=O)NCCOc3ccccc3)O2)O1` (stereo not given in full), the composite z-score is 0.752 with Albumin (Bos taurus); -0.029 in [2]; -0.0921 in [3]; 0.282 in [4]; 1.21 in [5]; -0.0401 in test [6]. The composite z-score in the test with Sam68 (KHDRBS1) was found to be 1.31; in test [7], 1.03; in test [8] it was 1.02; in test [9], 0.989; in [10], 1.16; in test [11], 0.821. Besides, the composite z-score in [12] is 0.659; in [13], 0.826; in test [14] it was 0.307; with Lefty1, 1.41; in test [16], 0.309. Moreover, the composite Z-score in test [1] is 0.59 (inactive). Moreover, the z-score in test [15] is 1.08; in test [17] it was 0.549 (inactive).

For the compound `COc1ccc(COC(=O)NN=C2C[C@@H](O)[C@@H](O)[C@@H]3[C@@H]4C(=O)N(Cc5ccccc5)C(=O)[C@@H]4CC[C@@H]23)cc1`, the composite z-score with Albumin (Bos taurus) was -0.0233; in test [2], -0.0362; in [3] it was -0.182; in test [4], -0.359; in test [5], 0.275; in test [6], -0.23. The composite z-score in the test with Sam68 (KHDRBS1) turned out to be 0.389; in [7], 0.172; in test [8], 0.0738; in test [9], 0.57; in [10], 0.343; in test [11], 0.0398. Moreover, the composite z-score in test [12] was -0.113; in test [13], 0.364; in test [14], 0.164; with Lefty1, 0.292; in test [16] it was -0.0049. Moreover, the composite Z-score in [1] was -0.185 (inactive). Also, the z-score in test [15] was 0.485; in test [17], 0.778 (inactive).

For the origin of these results see PubChem BioAssay.
